This is an account of results in PubChem BioAssay (NCATS).

Each structure is given as a SMILES string. Where “and” joins values, the source holds several entries; their conditions need not be identical. Equal entries are not always repeated. Inconclusive results are not listed. Values without a mark were called inactive. Calls of active or inactive are those of the source. Calls come from the whole dose curve; as a rule, active = well fitted curve in the direction sought with a large enough effect; inconclusive = small, poorly fitted or top-dose-only effect, or another doubt; inactive = no such curve, though single readings can be large; an effect the other way counts as inactive or inconclusive.
Potency is the fitted concentration of half-maximal effect.

Cellular tumor antigen p53 (Homo sapiens), sequence (P04637 whole entry, looked up): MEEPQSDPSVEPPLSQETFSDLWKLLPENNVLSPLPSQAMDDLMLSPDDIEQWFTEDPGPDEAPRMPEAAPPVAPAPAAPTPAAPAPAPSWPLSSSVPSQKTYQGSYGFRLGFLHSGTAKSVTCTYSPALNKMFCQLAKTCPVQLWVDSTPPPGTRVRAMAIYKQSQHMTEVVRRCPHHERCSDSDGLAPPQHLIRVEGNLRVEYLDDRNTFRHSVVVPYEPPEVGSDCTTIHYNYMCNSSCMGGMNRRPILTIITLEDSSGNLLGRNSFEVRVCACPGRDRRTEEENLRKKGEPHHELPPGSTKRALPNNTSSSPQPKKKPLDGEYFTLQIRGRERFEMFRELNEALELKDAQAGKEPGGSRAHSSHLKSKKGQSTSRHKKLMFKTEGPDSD

One assay has as its target Cellular tumor antigen p53 (Homo sapiens) (UniProt P04637). The assay can be described thus: Primary qHTS for small molecule compounds that upregulate eGFP-tagged delta133p53alpha (in N-terminal) cells. (AID 2060322).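 For activation: 0% = DMSO vehicle and 100% = reference activator.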 Note: nearly all actives have a fitted effect of over 75% in size. The following applies: NCI-H358 eGFP-delta133p53alpha fluorescence, 24 h; activation: active compounds read high. In outline: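 NCI-H358 cells pre-induced 24 h with 10 ng/ml doxycycline to express N-terminal eGFP-delta133p53alpha, then dosed 24 h at 37C without doxycycline; fixed, Hoechst-stained, GFP intensity by laser scanning cytometry, normalized to DMSO (0%) and 57.5 uM 5-azacytidine (100%).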
As to `CCCN1CCc2cc(O)cc3c2[C@H]1Cc1ccc(O)c(O)c1-3`, the activation was 23.3%.

`CC(N)Cc1c[nH]c2ccc(OCc3cccs3)cc12` (stereo not given): the activation was -31.9%. Same read-out and setting: under `CC(C)(O)[C@@H]1C2OC(=O)[C@@H]1[C@]1(O)C[C@H]3O[C@]34C(=O)O[C@H]2[C@]14C` (tested in a mixture with another compound) stands 10.1%. On to `CCCN1CCC[C@@H]2Cc3[nH]ncc3C[C@H]21`, for which the activation was -5.86% and -11.2% and 2.09%. As to `C[N+]1(C)C2CCC1CC(OC(=O)c1c[nH]c3ccccc13)C2` (stereo not given), the activation is -13.4%. Still for that read-out and setting: next, `Cn1c(CCCC(=O)O)nc2cc(N(CCCl)CCCl)ccc21`: 27.7% and 5.11% and -16.6%; `Cc1o[nH]c(=O)c1CC(N)C(=O)O` (stereo not given): 16.8%. As for `Oc1ccc2c3c1O[C@H]1c4oc5ccccc5c4C[C@@]4(O)C(C2)N(CC2CC2)CCC314` (stereo not given in full), the activation is -83.6%. Same read-out and setting: next, `NCC1(CC(=O)O)CCCCC1`: -0.945% and -3.35% and 5.99%; `O=C1C=CC(=O)C=C1`: 48.4%. Still for that read-out and setting: next, `O=P1(N(CCCl)CCCl)NCCCO1` (stereo not given): -25.4% and -10.4% and -10.6%; `C[N+](C)(C)CC#CCN1CCCC1=O`: -31.7%; `CCCC[N+]1(C)C2CC(OC(=O)[C@H](CO)c3ccccc3)CC1C1OC12` (stereo not given in full): -8.28%. In the case of `OC1CCCCC1N1CCC(c2ccccc2)CC1` (stereo not given), the activation was -21.4%. For `CC[C@@]1(O)C(=O)OCc2c1cc1n(c2=O)Cc2cc3ccccc3nc2-1`, the Potency is 1.09 µM (active).

In the case of `CCCN1CCO[C@@H]2c3cc(O)ccc3OC[C@H]21`, the activation is -9.95%. Still for that read-out and setting: next, `CC(=O)c1c(O)c(C)c(O)c(Cc2c(O)c3c(c(C(=O)/C=C/c4ccccc4)c2O)OC(C)(C)C=C3)c1O`: -54.1%; `CC(C)NC(C)Cc1ccc(I)cc1` (stereo not given): -3.39%; `COc1ccc(C(=O)N2CCCC2=O)cc1`: 27.7% and -18.6% and -9.06%.

With `CNCCc1c[nH]c2ccc(O)cc12`, the activation was -26.4%. Still for that read-out and setting: under `COc1cc(C(O)CN)ccc1O` (stereo not given) stands -24.3%; under `Cc1cccc(C)c1NC(=O)CN1CCCC1=O`, -17.7% and -15.1% and -5.58%. Consider `Cc1ncc(CNC(=O)N(CCCl)N=O)c(N)n1`, for which the activation is 6.21% and -40.8%. Still for that read-out and setting: under `N[C@@]1(C(=O)O)CC[C@@H](C(=O)O)C1` stands 21.8%.

Turning to `CCn1cnc2c(Nc3cccc(Cl)c3)nc(N[C@@H]3CCCC[C@@H]3N)nc21`, the Potency was 6.01 µM (active). Turning to `COc1ccccc1N1CCNCC1`, the activation was -15.9% and 0.526%.

Regarding `CCCN(CCC)C1CCc2ccc(O)cc2C1` (stereo not given), the activation is -10.8%. Still for that read-out and setting: under `CCS(=O)(=O)Nc1cccc(C(=C2CCCCC2)c2cnc[nH]2)c1` stands -47%. Same read-out and setting: next, `NCCc1ccc(S(=O)(=O)F)cc1`: -21.4%. Still for that read-out and setting: under `CCCN1CC[C@@H]2c3cc(O)ccc3CC[C@@H]21` stands -3.44%; under `NC(=O)CN1CCCC1=O`, -3.35% and 1.41%; under `O=S1(=O)N(CCN2CC=C(c3c[nH]c4cc(F)ccc34)CC2)c2cccc3c2N1CCC3`, 24.1%.

In the case of `CN(N=O)c1ccc(O)c(O)c1`, the activation is -30.1%. For `O=[N+]([O-])c1ccc2nc(N3CCNCC3)ccc2c1`, the activation was -42.9%. Turning to `CNCC(O)c1ccc(O)cc1` (stereo not given), the activation is -9.6% and -1.8% and -6.7%. On the same count and under the same terms, next, `COc1ccc2c(c1OC)C(=O)O[C@H]2[C@@H]1c2cc3c(cc2CCN1C)OCO3`: 9.21% and -17.4%. The same measure, in the same setting: under `C[C@]12Cc3cn4c(nc3C=C1CCC1C2CC[C@@]2(C)[C@H]1CC[C@@]2(O)C#N)nc1ccccc14` (stereo not given in full) stands -9.64%. Turning to `CCOC(=O)c1ncn2c1[C@@H]1CCCN1C(=O)c1cc(OC)ccc1-2`, the activation is 2.15%.

On to `CCCN1CCC[C@H](c2cccc(O)c2)C1`, for which the activation was 4.78%. As to `NC(CCCCCP(=O)(O)O)C(=O)O` (stereo not given), the activation is -10.2%.

The next assay shares this target. The experiment in a line: Primary qHTS for small molecule compounds that upregulate eGFP-tagged delta133p53alpha (in C-terminal) cells. (AID 2060324).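 For GFP increase (activation): 0% = DMSO wells and 100% = 57.5 µM 5-azacytidine.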 The following applies: NCI-H358 delta133p53alpha-eGFP (C-terminal tag), GFP fluorescence imaging, 24 h; series mostly up to 57.5 µM; GFP increase (activation): at the top concentration. The essentials: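 NCI-H358 cells with doxycycline-inducible D133p53a-eGFP (C-terminal tag), pre-induced 24 h with 100 ng/ml doxycycline, plated 800/well in doxycycline-free medium and treated 24 h at 37 °C with compound titrations. Cells were then fixed and Hoechst-stained, and GFP intensity was read by laser scanning cytometry.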
For orientation: In qHTS, concentration-response curves come from the screen itself.
With `CC(N)Cc1c[nH]c2ccc(OCc3cccs3)cc12` (stereo not given), the “GFP increase (activation)” value was 6.49%.

`CC(C)(O)[C@@H]1C2OC(=O)[C@@H]1[C@]1(O)C[C@H]3O[C@]34C(=O)O[C@H]2[C@]14C` (tested in a mixture with another compound): the “GFP increase (activation)” value is 4.09%. Regarding `CCCN1CCC[C@@H]2Cc3[nH]ncc3C[C@H]21`, the Potency result is “inactive”. As for `C[N+]1(C)C2CCC1CC(OC(=O)c1c[nH]c3ccccc13)C2` (stereo not given), the “GFP increase (activation)” value was -16.9%.

For `Cn1c(CCCC(=O)O)nc2cc(N(CCCl)CCCl)ccc21`, the “GFP increase (activation)” value was 1.47%.

With `Oc1ccc2c3c1O[C@H]1c4oc5ccccc5c4C[C@@]4(O)C(C2)N(CC2CC2)CCC314` (stereo not given in full), the “GFP increase (activation)” value is 15%. As to `NCC1(CC(=O)O)CCCCC1`, the “GFP increase (activation)” value is 2.1%. For `O=C1C=CC(=O)C=C1`, the “GFP increase (activation)” value is -3.94%.

Regarding `O=P1(N(CCCl)CCCl)NCCCO1` (stereo not given), the “GFP increase (activation)” value was -2.08%. On the same count and under the same terms, next, `C[N+](C)(C)CC#CCN1CCCC1=O`: -3.97%; `CCCC[N+]1(C)C2CC(OC(=O)[C@H](CO)c3ccccc3)CC1C1OC12` (stereo not given in full): -0.387%. As to `OC1CCCCC1N1CCC(c2ccccc2)CC1` (stereo not given), the “GFP increase (activation)” value is -2.18%.

Take `CC[C@@]1(O)C(=O)OCc2c1cc1n(c2=O)Cc2cc3ccccc3nc2-1`: the Potency is 3.79 µM (active). `CCCN1CCO[C@@H]2c3cc(O)ccc3OC[C@H]21`: the “GFP increase (activation)” value was -2.78%. For the molecule `CC(=O)c1c(O)c(C)c(O)c(Cc2c(O)c3c(c(C(=O)/C=C/c4ccccc4)c2O)OC(C)(C)C=C3)c1O`, the “GFP increase (activation)” value is -8.15%. On the same count and under the same terms, next, `CC(C)NC(C)Cc1ccc(I)cc1` (stereo not given): -5.77%; `COc1ccc(C(=O)N2CCCC2=O)cc1`: -0.299%; `CNCCc1c[nH]c2ccc(O)cc12`: -4.67%. Same read-out and setting: next, `COc1cc(C(O)CN)ccc1O` (stereo not given): -9.2%. Take `Cc1cccc(C)c1NC(=O)CN1CCCC1=O`: the “GFP increase (activation)” value was -9.48%.

For `Cc1ncc(CNC(=O)N(CCCl)N=O)c(N)n1`, the “GFP increase (activation)” value is -10.1%.

For `N[C@@]1(C(=O)O)CC[C@@H](C(=O)O)C1`, the “GFP increase (activation)” value was -8.87%. On the same count and under the same terms, next, `CCCN(CCC)C1CCc2ccc(O)cc2C1` (stereo not given): 1.52%. `CCS(=O)(=O)Nc1cccc(C(=C2CCCCC2)c2cnc[nH]2)c1`: the “GFP increase (activation)” value is 4.71%. Same read-out and setting: under `CCCN1CC[C@@H]2c3cc(O)ccc3CC[C@@H]21` stands -11.7%. On the same count and under the same terms, under `NC(=O)CN1CCCC1=O` stands -3.75%.

For `O=S1(=O)N(CCN2CC=C(c3c[nH]c4cc(F)ccc34)CC2)c2cccc3c2N1CCC3`, the “GFP increase (activation)” value was 2.62%.

Take `CN(N=O)c1ccc(O)c(O)c1`: the “GFP increase (activation)” value is 10.1%. For `O=[N+]([O-])c1ccc2nc(N3CCNCC3)ccc2c1`, the “GFP increase (activation)” value is 13.1%. Regarding `CNCC(O)c1ccc(O)cc1` (stereo not given), the “GFP increase (activation)” value is 1.82%. For `COc1ccc2c(c1OC)C(=O)O[C@H]2[C@@H]1c2cc3c(cc2CCN1C)OCO3`, the “GFP increase (activation)” value was 1.83%. Turning to `C[C@]12Cc3cn4c(nc3C=C1CCC1C2CC[C@@]2(C)[C@H]1CC[C@@]2(O)C#N)nc1ccccc14` (stereo not given in full), the Potency was 30.1 µM (active). For `CCOC(=O)c1ncn2c1[C@@H]1CCCN1C(=O)c1cc(OC)ccc1-2`, the “GFP increase (activation)” value is -4.69%. Same read-out and setting: next, `CCCN1CCC[C@H](c2cccc(O)c2)C1`: -10.6%. On the same count and under the same terms, next, `NC(CCCCCP(=O)(O)O)C(=O)O` (stereo not given): 0.545%.
